# In the library only some 2.2% were active in any assay of this set; here they are far more common.
# BRCA1 expr act: increases BRCA1 expression; Potency, µM (highest dose often 46.1 µM), for the others: at the top dose activation, hits mostly activators; 380,000 compounds, 1.1% hits; MCF7-BRCA1-FFLuc reporter, luminescence, 48 h; response scale: scaled: vehicle 0%, 10 µM genistein 100%; also: potency is read from the fitted curve at half-maximal effect; nearly all actives have a fitted effect of over 80% in size
#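 MCF7 cells carrying a BRCA1-firefly luciferase reporter (2000 cells/well, phenol-red free MEM) were attached for 2 h at 37 °C, then given compounds for 48 h. Luminescence was read 15 min after luciferase reagent; activity normalized to genistein (10 microM) and DMSO.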
# Giardia kill: kills Giardia lamblia. activity change, % at 7.66 µM, hits read low. AID 540267. 340,000 compounds, 0.15% hits. Giardia lamblia trophozoite viability; in the data active = activity change below about -80%; inconclusive = between about -30% and that limit;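 also: parasites exposed to compound for two days anaerobically before the ATP read; % is scaled to controls: 0 for no effect and ±100 for the full control effect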
#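 Luminescent ATP signal served as the viability read-out, measured 15-30 min after adding ATP detection reagent to trophozoites that had been incubated with compounds for 48 hrs at 37 deg C anaerobically at 100 cells/well.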
# TrxR1 substrate: substrates of rat thioredoxin reductase 1. 390,000 compounds, 0.01% hits. AID 588456. O89049. purified TrxR1 substrate turnover, NADPH consumption readout. Potency, µM (top dose mostly 114 µM), inactives show at the top dose activity change, negative = substrate turnover; also: potency is read from the fitted curve at half-maximal effect; % is scaled to controls: 0 for no effect and ±100 for the full control effect; nearly all actives have a fitted effect of over 50% in size
# Target sequence (O89049 whole entry, looked up): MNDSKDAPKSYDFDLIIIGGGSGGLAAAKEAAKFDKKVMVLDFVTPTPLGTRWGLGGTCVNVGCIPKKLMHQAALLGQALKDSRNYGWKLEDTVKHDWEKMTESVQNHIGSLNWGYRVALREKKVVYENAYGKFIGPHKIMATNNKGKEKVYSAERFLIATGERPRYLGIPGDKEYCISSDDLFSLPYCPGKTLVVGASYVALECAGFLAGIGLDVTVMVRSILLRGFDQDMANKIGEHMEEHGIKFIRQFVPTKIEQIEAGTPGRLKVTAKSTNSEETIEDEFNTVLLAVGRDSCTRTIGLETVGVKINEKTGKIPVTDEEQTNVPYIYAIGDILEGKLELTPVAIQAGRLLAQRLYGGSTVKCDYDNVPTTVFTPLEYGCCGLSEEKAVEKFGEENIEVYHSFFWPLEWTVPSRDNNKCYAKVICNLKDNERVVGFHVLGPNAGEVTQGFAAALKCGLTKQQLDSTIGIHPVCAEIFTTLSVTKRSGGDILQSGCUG
#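 Rat TrxR1, dispensed at 90 nM, was prereduced with 400 uM NADPH (final) for 5 min at ~22 deg C, then incubated with compound 15 min before 400 uM selenite. A first-read NADPH fluorescence drop versus no-compound background flagged substrates.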
# IL-2 act: IL-2 activation; IL-2 activation reporter assay, cell-based qHTS; stimulated with anti-CD3/CD4/CD28 beads; in transgenic mouse T cells; activation, % (series mostly up to about 46 µM); 360,000 compounds, 0.065% hits; AID 652025; in the data active = activation above about 50%; inconclusive = mostly about 30% to 49%; also: 0% is about no effect
#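 First, unstimulated transgenic mouse T cells were exposed to compound for 60 min. Next, anti-CD3/anti-CD4-coated beads with anti-CD28 were added. Finally, after 18 h at 37 degrees C, EGFP and DsRed were imaged.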
# mIDH1 inhibitor: inhibitors of human mutant IDH1 R132H. Potency, µM (titrated, usually from 76.6 µM), for inactives: at the highest dose activity change, negative = inhibition, hits mostly inhibitors. O75874. AID 602179. 390,000 compounds, 0.093% hits. IDH1-R132H enzyme, NADPH consumption, diaphorase/resazurin fluorescence; also: potency is read from the fitted curve at half-maximal effect; % is scaled to controls: 0 for no effect and ±100 for the full control effect; nearly all actives have a fitted effect of over 65% in size
#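 IDH1-R132H (0.5 ug/mL dispensed) in pH 7.5 Tris buffer was preincubated 30 min with compound, then given a substrate mix of 0.016 mM NADPH and 2 mM alpha-KG for 80 min at room temperature; remaining NADPH was read by diaphorase/resazurin fluorescence.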
# TrxR1 inh: blocks rat thioredoxin reductase 1; O89049; 390,000 compounds, 1% hits; Potency, µM (titrated, usually from 114 µM), for inactives: top-dose activity change, negative = inhibition, actives largely listed as inhibitors; recombinant rTrxR1, NADPH fluorescence consumption, selenite substrate; AID 588453; also: potency is read from the fitted curve at half-maximal effect; % is scaled to controls: 0 for no effect and ±100 for the full control effect; nearly all actives have a fitted effect of over 65% in size
#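 Rat TrxR1 (90 nM in the dispensed reagent) was pre-reduced with 400 uM NADPH for 5 min at room temperature, then incubated with compound for 15 min. After 400 uM selenite was added, NADPH fluorescence (Ex 340/Em 450 nm) was followed for 8 min.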
# * hit, by the source's call; ? = inconclusive; . = no result given; ! = not confirmed by another sample; [ ] = remark or other dose. Unless noted, calls follow the shape of the dose curve; as a rule, active = well fitted curve in the direction sought with a large enough effect; inconclusive = small, poorly fitted or top-dose-only effect, or another doubt; inactive = no such curve, though single readings can be large; an effect the other way counts as inactive or inconclusive.
SMILES,BRCA1 expr act,Giardia kill,TrxR1 substrate,IL-2 act,mIDH1 inhibitor,TrxR1 inh
COc1ccc(N2CC(NC(=O)C3CCCC3)CC2=O)cc1OC (configuration not stated),10%,.,-13%[57.1 µM],.,11%,-19%[57.1 µM]
O=C(CSc1nc2[nH]ncc2c(=O)[nH]1)Nc1cccc(Cl)c1,-10%,-6,1%[57.1 µM],-1,-4%,4%[57.1 µM]
CCCNC(=O)CS(=O)Cc1nc(-c2ccccc2C)oc1C (configuration not stated),6%,-1,2%[57.1 µM],0,13%,?
C=C(C)Cn1cnc2c(oc3nc4c(cc32)CCCC4)c1=O,5.6µM*,-4,2%,0,0%,10%
CC(Nc1ccc(F)cc1)=[N+](C)CCNS(=O)(=O)c1ccc(Cl)cc1,-9%,23,-5%,-1,0%,79µM*
O=C(Nc1nc(-c2ccc(Cl)s2)cs1)c1ccccc1,47%,19,17%,-2,13%,21%
COc1cccc(CSc2nc3n(n2)C(CC(C)C)C(C(=O)Nc2ccccc2OC)=C(C)N3)c1 (configuration not stated),.,.,1%[57.1 µM],.,-11%,20%[57.1 µM]
COc1ccccc1Nc1nc(C)nc(N)c1S(=O)(=O)c1ccccc1,-4%,.,48%,.,1%,40%
CC(C)(C)NC(=O)CCN(/N=C/c1ccc([N+](=O)[O-])o1)C1=NS(=O)(=O)c2ccccc21,-95%,-92*,-13%,-1,3%,?
C/C(=N\OC(=O)c1ccc(F)cc1)c1sc(-c2ccccc2)nc1C,2.8µM*,-19,9%[57.1 µM],-4,1%,-17%
Cn1nc([N+](=O)[O-])c(C(C#N)c2ccccn2)c(Cl)c1=O (configuration not stated),-75%,-27,-4%,-1,16%,2.8µM*
O=C(CSc1nncs1)NC(=O)Nc1ccc2c(c1)OCCO2,4.5µM*,8,4%,-3,6%,15%
CCN1CCN(C(c2ccccc2Cl)c2c(O)cc(C)n(Cc3ccco3)c2=O)CC1 (configuration not stated),.,.,3%[57.1 µM],.,-6%,8.9µM*
Cc1cc(Nc2cccc(O)c2)c2cccc(Br)c2n1,.,.,-9%,.,.,-2%
Cc1ccc(OCCNC(=O)/C=C/c2ccco2)cc1C,-16%,?,4%,1,11%,11µM*
Cc1cc(NC(=O)/C=C/c2ccccc2)no1,?,-7,1%,-3,0%,11%
COc1ccc(NC(=O)c2oc3c(c2C)-c2nn(Cc4ccccc4Cl)cc2CC3)cc1OC,.,.,8%[11.4 µM],.,-6%,37%[11.4 µM]
Nc1ccc(-c2nc3ncccc3o2)c(O)c1,5µM*,-10,213%,-4,0%,89µM*
N#Cc1cc2c(nc1SCc1ccncc1)CCC2,11µM*,-2,5%,1,2%,-7%
CS(=O)(=O)c1ccc(C(=O)Nc2nc(-c3ccco3)c(-c3ccco3)s2)cc1,-10%,12,-20%,-7,3%,14µM*
COc1ccc(C)cc1NC(=O)CSc1nnc(-c2ccc(C)cc2)o1,40%,0,5%,-3,11%,18%
CCCCNC(=O)C(CC)n1c(SCc2cccc(F)c2)nc2ccncc21 (configuration not stated),-27%,-28,2%,.,.,11%
CCc1cccc(-n2c(=O)c3cccnc3n2CC(=O)NCc2ccc(C)cc2)c1,.,.,35%[57.1 µM],.,-1%,33%[57.1 µM]
Cc1oc(-c2cccs2)nc1CS(=O)CC(=O)NCCc1ccccc1 (configuration not stated),-22%,-6,11%[57.1 µM],-2,-4%,5.6µM*
C1=Cc2ccccc2/C1=C\c1ccc(/C=C2\C=Cc3ccccc32)cc1,1%,.,-4%,.,.,-4%
SMILES,BRCA1 expr act,Giardia kill,TrxR1 substrate,IL-2 act,mIDH1 inhibitor,TrxR1 inh
COC(=O)CSc1nc2cc(C)ccc2cc1C#N,?,-17,-6%,103*,3%,-12%
CCc1cc2c(=O)n(Cc3ccco3)c(SCC(=O)NCC3CCCO3)nc2s1 (configuration not stated),-32%,5,8%[0.0914 µM],-4,0%,2%[57.1 µM]
CN(C)c1ccc(C=Cc2ccnc3c(O)cccc23)cc1,-64%,.,.,148*,-2%,.
COC(=O)c1cc(OC)c(OC)cc1NC(=S)NC(=O)c1ccco1,-2%,-1,-2%,-1,0%,14µM*
Cc1c(/C=C/C(=O)c2ccc(O)cc2)cnn1C,?,-14,-14%,-4,17%,-26%
Fc1ccc(/C=N/NC2=Nc3cccc4cccc2c34)cc1,-27%,2,-7%,119*,9%,-8%
Cn1c2c(c(=O)n(C)c1=O)C(c1ccccc1[N+](=O)[O-])CC(=O)N2 (configuration not stated),1%,.,-11%,.,-2%,-3%
C(=C\c1ccccn1)/c1ccccc1,.,.,-22%,.,.,-30%
CCOc1ccc(C2Nc3cccc4cccc(c34)N2)cc1OC,-19%,23,1%,0,10%,28µM*
CCOC(=O)c1sc2ccccc2c1OC(=O)c1ccc(C)cc1,-52%,4,-21%[57.1 µM],0,3%,7%[57.1 µM]
COc1ccc(N2C(=O)c3ccccc3NC2c2ccc(OC)c(COc3ccc(NC(C)=O)cc3)c2)cc1 (configuration not stated),77%,-13,9%[0.0914 µM],.,.,14%
Cc1cc(C)c2c(NC(=O)c3ccccc3Cl)c(C(=O)NCc3ccc(Cl)cc3)sc2n1,.,.,2%,.,.,14%[11.4 µM]
Cc1cc2n(n1)CCCN2C(=O)Nc1ccccc1C(F)(F)F,.,.,4%,.,11%,136%
CCN(Cc1ccccc1)c1ccc(/C=C(\C#N)c2ccccn2)cc1,5µM*,-7,-12%,1,6%,-4%
O=C(O)c1cc(-c2ccco2)nc2ccc(Br)cc12,0%,-25,0%,-3,14%,1.3µM*!
Cc1cc(=O)n2nc(N3CCC(C(=O)Nc4c(C)cccc4C)CC3)sc2n1,8%,.,-4%,.,16%,2%
COc1ccc(-c2cc(=O)[nH]c3ccccc23)cc1,-40%,-6,7%,0,-7%,8%
COc1ccccc1N1CCN(C(=O)c2ccc3c(c2)N(Cc2ccccc2)C(=O)c2ccccc2S3(=O)=O)CC1,.,.,5%,.,.,25%
CCN(CC)c1ccc(NC2=C(Cl)C(=O)c3ccccc3C2=O)cc1,-85%,-3,-11%,1,-1%,2.5µM*
CS(=O)(=O)c1cc([N+](=O)[O-])c(Sc2nc3ccccc3[nH]2)c([N+](=O)[O-])c1,-26%,-7,-7%,-1,1%,1.3µM*
